Consider 16 compounds from ChEMBL document CHEMBL1961873, “Compounds: GSK PKIS; Assays: Nanosyn kinase panel” (2012).

Experiment [1] deals with Death-associated protein kinase 1 (Homo sapiens) (UniProt P53355). Conditions: at 1 µM.
Experiment [2] addresses T1, Serine/threonine-protein kinase DCLK2 (Homo sapiens) (UniProt Q8N568).
T1 sequence (whole entry): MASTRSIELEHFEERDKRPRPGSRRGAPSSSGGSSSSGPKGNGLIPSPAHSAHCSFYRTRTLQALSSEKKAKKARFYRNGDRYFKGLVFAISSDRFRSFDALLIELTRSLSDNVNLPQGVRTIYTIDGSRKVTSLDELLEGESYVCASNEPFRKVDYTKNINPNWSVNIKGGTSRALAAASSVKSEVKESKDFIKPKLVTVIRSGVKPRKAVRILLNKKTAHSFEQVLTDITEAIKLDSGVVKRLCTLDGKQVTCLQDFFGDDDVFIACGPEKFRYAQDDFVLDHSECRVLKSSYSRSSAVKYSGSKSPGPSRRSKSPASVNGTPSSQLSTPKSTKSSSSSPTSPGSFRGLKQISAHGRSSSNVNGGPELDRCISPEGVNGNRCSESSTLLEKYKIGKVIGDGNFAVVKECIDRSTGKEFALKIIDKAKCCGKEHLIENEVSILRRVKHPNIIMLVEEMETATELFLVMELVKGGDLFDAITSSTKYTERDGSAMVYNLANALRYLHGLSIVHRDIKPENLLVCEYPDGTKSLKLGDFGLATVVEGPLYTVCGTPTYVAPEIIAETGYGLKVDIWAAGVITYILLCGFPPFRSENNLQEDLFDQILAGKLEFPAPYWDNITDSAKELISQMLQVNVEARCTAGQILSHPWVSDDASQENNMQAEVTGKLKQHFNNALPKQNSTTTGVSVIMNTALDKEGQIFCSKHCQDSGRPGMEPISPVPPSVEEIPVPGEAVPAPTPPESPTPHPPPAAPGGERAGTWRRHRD
Conditions: at 0.1 µM.

For experiment [3], the target named is T1, Serine/threonine-protein kinase DCLK2 (Homo sapiens). Conditions: at 1 µM.
Experiment [4] deals with MAP kinase-activated protein kinase 2 (Homo sapiens) (UniProt P49137). Conditions: at 0.1 µM.
MAP kinase-activated protein kinase 2 (Homo sapiens), sequence (P49137 whole entry, looked up): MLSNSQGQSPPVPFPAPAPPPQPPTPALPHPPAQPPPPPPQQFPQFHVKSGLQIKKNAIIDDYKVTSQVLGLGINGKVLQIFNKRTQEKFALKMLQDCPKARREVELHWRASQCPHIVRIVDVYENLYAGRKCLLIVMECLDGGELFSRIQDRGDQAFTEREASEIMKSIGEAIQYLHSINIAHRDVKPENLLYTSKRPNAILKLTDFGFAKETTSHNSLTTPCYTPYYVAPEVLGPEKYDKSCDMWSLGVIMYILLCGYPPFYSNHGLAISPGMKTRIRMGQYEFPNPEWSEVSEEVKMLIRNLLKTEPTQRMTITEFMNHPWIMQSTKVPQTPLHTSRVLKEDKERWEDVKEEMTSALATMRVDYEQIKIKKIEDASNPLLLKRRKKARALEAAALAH
For experiment [5] the target is unchanged. Conditions: at 1 µM.
In experiment [6] the target is MAP kinase-activated protein kinase 3 (Homo sapiens) (UniProt Q16644). Conditions: at 0.1 µM.
MAP kinase-activated protein kinase 3 (Homo sapiens), sequence (Q16644 whole entry, looked up): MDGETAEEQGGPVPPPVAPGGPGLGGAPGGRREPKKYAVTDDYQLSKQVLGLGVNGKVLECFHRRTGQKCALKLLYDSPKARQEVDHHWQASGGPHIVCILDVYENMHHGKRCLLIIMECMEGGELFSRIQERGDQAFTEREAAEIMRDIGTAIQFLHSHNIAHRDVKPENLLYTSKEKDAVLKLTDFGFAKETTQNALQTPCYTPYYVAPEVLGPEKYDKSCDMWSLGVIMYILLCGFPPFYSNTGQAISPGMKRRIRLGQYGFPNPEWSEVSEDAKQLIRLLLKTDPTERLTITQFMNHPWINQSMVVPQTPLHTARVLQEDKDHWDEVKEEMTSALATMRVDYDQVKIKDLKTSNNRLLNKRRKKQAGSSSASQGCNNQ
The target is the same in experiment [7]. Conditions: at 1 µM.
The target in experiment [8] is Serine/threonine-protein kinase MARK1 (Homo sapiens) (UniProt Q9P0L2). Conditions: at 0.1 µM.
Serine/threonine-protein kinase MARK1 (Homo sapiens), sequence (Q9P0L2 whole entry, looked up): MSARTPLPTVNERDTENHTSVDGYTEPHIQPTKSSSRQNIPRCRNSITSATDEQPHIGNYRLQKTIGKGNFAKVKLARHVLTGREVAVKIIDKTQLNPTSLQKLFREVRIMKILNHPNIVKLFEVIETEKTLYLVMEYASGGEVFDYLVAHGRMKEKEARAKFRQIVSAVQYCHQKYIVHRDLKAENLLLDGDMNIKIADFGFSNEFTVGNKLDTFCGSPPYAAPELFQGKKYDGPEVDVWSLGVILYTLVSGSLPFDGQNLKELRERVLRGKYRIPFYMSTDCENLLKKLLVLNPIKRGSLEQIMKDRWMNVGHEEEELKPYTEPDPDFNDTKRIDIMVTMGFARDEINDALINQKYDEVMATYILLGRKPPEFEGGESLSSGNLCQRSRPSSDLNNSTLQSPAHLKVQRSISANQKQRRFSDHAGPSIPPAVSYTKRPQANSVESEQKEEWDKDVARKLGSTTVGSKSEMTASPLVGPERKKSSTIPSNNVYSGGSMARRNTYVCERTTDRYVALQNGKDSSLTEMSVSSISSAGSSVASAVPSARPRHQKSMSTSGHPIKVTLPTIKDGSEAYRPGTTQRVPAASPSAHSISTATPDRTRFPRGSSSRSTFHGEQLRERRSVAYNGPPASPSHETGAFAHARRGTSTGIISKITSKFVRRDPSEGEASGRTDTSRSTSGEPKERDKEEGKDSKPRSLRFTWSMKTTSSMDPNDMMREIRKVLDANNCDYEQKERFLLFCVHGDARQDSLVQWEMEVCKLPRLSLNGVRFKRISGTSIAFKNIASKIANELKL
Experiment [9] has the same target. Conditions: at 1 µM.
In experiment [10] the target is MAP/microtubule affinity-regulating kinase 3 (Homo sapiens) (UniProt P27448). Conditions: at 0.1 µM.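 Also: mean percent inhibition of MARK3 kinase activity, measured within the GSK PKIS screening panel.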
MAP/microtubule affinity-regulating kinase 3 (Homo sapiens), sequence (P27448 whole entry, looked up): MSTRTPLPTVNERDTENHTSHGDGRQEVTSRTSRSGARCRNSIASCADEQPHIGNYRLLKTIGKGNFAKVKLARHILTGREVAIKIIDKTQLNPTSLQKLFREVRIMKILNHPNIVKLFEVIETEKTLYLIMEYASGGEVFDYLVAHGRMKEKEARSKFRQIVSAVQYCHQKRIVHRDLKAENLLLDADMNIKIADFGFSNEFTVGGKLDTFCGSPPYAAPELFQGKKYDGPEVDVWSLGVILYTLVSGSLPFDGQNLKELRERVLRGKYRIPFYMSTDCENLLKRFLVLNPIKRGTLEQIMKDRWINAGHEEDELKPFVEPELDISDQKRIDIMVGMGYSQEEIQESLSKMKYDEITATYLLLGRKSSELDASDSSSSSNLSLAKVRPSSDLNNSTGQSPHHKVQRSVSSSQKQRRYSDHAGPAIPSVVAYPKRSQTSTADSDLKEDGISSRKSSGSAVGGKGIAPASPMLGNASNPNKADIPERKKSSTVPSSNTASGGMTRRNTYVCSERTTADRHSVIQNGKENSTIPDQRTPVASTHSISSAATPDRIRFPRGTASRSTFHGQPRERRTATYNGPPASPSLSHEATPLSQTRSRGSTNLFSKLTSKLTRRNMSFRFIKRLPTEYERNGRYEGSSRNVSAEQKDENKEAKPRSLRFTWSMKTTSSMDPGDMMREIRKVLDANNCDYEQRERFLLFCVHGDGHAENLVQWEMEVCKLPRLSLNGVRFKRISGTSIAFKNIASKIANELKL

Each structure is given as a SMILES string.

Death-associated protein kinase 1 (Homo sapiens), sequence (P53355 whole entry, looked up): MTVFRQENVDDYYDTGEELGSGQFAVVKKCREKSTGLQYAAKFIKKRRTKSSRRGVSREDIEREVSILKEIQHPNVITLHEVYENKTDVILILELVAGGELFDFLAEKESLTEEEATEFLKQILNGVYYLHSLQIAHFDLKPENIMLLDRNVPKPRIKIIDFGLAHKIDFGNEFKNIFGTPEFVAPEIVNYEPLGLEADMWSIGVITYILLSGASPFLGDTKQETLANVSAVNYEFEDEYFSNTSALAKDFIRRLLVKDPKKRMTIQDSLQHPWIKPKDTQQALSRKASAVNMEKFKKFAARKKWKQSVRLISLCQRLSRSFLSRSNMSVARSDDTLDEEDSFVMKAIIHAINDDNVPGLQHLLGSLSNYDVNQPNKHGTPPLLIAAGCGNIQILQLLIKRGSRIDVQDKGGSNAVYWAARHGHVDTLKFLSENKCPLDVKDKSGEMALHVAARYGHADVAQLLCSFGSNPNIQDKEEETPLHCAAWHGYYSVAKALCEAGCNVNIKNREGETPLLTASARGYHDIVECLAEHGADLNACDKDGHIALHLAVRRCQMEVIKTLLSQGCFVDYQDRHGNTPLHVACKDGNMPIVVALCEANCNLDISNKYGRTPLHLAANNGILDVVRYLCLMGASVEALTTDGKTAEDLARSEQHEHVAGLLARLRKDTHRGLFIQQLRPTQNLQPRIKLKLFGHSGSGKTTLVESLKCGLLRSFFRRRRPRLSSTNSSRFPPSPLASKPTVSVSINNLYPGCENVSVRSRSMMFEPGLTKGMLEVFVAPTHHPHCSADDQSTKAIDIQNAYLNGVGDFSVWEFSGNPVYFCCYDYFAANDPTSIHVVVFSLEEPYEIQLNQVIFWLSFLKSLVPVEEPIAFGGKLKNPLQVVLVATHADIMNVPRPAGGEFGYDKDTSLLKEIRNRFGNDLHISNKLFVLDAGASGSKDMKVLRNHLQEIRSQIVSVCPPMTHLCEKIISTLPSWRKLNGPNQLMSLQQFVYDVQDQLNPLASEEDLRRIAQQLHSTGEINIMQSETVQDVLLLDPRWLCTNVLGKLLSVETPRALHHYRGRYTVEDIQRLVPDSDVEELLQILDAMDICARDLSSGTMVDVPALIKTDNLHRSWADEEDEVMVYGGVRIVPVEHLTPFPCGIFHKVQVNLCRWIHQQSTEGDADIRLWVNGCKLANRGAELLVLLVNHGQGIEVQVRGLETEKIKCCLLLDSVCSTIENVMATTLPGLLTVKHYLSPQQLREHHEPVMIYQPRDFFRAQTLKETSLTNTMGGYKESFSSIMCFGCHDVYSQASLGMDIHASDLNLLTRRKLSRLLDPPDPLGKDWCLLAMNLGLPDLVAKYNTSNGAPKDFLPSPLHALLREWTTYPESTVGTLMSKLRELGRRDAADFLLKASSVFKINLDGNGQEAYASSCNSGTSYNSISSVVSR

With `CCCN1CCCC(c2ccc(Nc3nc(Nc4cc(F)ccc4C(N)=O)c4cc[nH]c4n3)c(OC)c2)C1` (stereo not given), the inhibition in [1] turned out to be 47.1%; in experiment [2] it was 2.57%; in experiment [3] it was 7.08%; in experiment [4], 2.17%; in experiment [5] it was 3.54%; in experiment [6] it was 8.62%. Besides, the inhibition in experiment [7] came out at 17.3%; in experiment [8], 11%; in experiment [9] it was 52.9%; in experiment [10] it was 19.9%.
Consider `Nc1nccc(C#Cc2cncnc2Nc2ccc(OCc3cccc(F)c3)c(Cl)c2)n1`, for which the inhibition in experiment [1] stood at 5.3%; in experiment [2] it was 1.36%; in experiment [3] it was 0.82%; in experiment [4], 1.66%; in experiment [5] it was 1.43%; in experiment [6], 2.38%. For the same compound, the inhibition in experiment [7] was 4.95%; in experiment [8], 5.72%; in [9], 10.4%; in experiment [10], 4.09%.
Consider `NS(=O)(=O)c1ccc(-c2cc3ccncc3cc2OCc2ccccc2)cc1`, for which the inhibition came to 1.02% in experiment [1]; 0.91% in experiment [2]; 3.41% in [3]; 1.47% in [4]; 1.1% in experiment [5]; 5.12% in experiment [6]. In addition, the inhibition in experiment [7] is 6.72%; in experiment [8], 0.77%; in [9], 3.63%; in experiment [10], -0.26%.
Turning to `Cc1ccc2c(c1)/C(=N/Nc1ccc(S(N)(=O)=O)cc1)C(=O)N2`, the inhibition was 1.29% in experiment [1]; 6.62% in experiment [2]; -0.15% in experiment [3]; -0.81% in experiment [4]; -0.37% in experiment [5]; 2.9% in [6]. Moreover, the inhibition in [7] is 1.35%; in experiment [8] it was 0.5%; in [9], 3.86%; in experiment [10] it was -0.22%.
As for `C[C@@H](Oc1cc(-n2cnc3ccc(OC[C@@H](O)CO)cc32)sc1C(N)=O)c1ccccc1Cl`, the inhibition in [1] is -5.26%; in experiment [2], 0.92%; in experiment [3], -6.84%; in experiment [4], -0.75%; in [5], -0.94%; in [6] it was -0.21%. Also, the inhibition in [7] was -0.73%; in experiment [8] it was 0.87%; in experiment [9], 5.71%; in experiment [10], 0.4%.
Take `CN(C)C(=O)O[C@@H]1CN[C@@H](C#Cc2cc3ncnc(Nc4ccc(OCc5cccc(F)c5)c(Cl)c4)c3s2)C1`: the inhibition in experiment [1] was 1.85%; in experiment [2] it was 1.22%; in [3], 0.53%; in [4] it was -2.43%; in [5] it was -0.13%; in experiment [6], 2.61%. Also, the inhibition in experiment [7] amounted to 3.12%; in [8], 0.76%; in [9] it was 0.76%; in [10], 2.16%.
Turning to `ON=C1CCc2cc(-c3nc(C4CCNCC4)[nH]c3-c3ccncc3)ccc21`, the inhibition in experiment [1] is 1.92%; in experiment [2], 2.56%; in experiment [3], -0.17%; in experiment [4], -0.64%; in experiment [5] it was -0.71%; in [6] it was 8.04%. In addition, the inhibition was determined as 26.9% in [7], 0.47% in experiment [8], 1.75% in [9] and 0.82% in [10].
On to `COc1ccc2ncnc(Nc3ccc(OCc4ccccc4)cc3)c2c1`, for which the inhibition in experiment [1] was 3.26%; in [2], -5.53%; in experiment [3], -8.44%; in [4], 1.42%; in [5], -2.28%; in experiment [6], 2.72%. In addition, the inhibition in experiment [7] is 4.71%; in experiment [8], 1.85%; in experiment [9], 3.7%; in experiment [10] it was 1.64%.
Take `O=C(Nc1ccc(Oc2ccc3[nH]c(NC(=O)c4ccco4)nc3c2)cc1)Nc1cc(C(F)(F)F)ccc1F`: the inhibition is -1.29% in [1]; -4.07% in experiment [2]; -5.38% in experiment [3]; -0.82% in experiment [4]; -1.43% in experiment [5]; 2.85% in experiment [6]. Moreover, the inhibition is 16.3% in experiment [7], -1.16% in experiment [8], 0.35% in [9] and -0.52% in [10].
For the compound `Cc1cc(-c2ccccn2)cc(C)c1/C=C/c1cncc(-c2nn[nH]n2)c1`, the inhibition in experiment [1] is 4.15%; in experiment [2], -0.19%; in experiment [3], 1.55%; in experiment [4] it was 2.23%; in [5], 2.74%; in experiment [6] it was 4.19%. Besides, the inhibition in experiment [7] was found to be 6.94%; in experiment [8], 1.24%; in experiment [9] it was 4.82%; in [10], 2.15%.
For the compound `c1ccc(Cc2nc3ccc(Nc4ncnc5ccccc45)cc3[nH]2)cc1`, the inhibition in experiment [1] was 5.17%; in experiment [2], -0.21%; in experiment [3], 1.02%; in experiment [4], 1.39%; in experiment [5] it was 1.85%; in experiment [6], 3.82%. In addition, the inhibition in experiment [7] came to 4.05%; in [8], 1.85%; in [9] it was 6.13%; in experiment [10], 1.67%.
For `CS(=O)(=O)Nc1cccc(-c2ccc3c(NC(=O)C4CC4)n[nH]c3c2)c1`, the inhibition in experiment [1] is 3.29%; in [2], 2.43%; in experiment [3], 1.35%; in [4] it was 0.07%; in [5] it was 0.38%; in [6] it was -0.07%. For the same compound, the inhibition in experiment [7] was 0.93%; in experiment [8] it was 0.98%; in experiment [9] it was 3.49%; in experiment [10] it was 1.49%.
For `CCOc1nccc2c1nc(-c1nonc1N)n2CC`, the inhibition in [1] worked out at 3.18%; in experiment [2] it was 0.43%; in experiment [3] it was 1.18%; in experiment [4], 2.38%; in [5], 2.83%; in [6], 3.14%. Moreover, the inhibition in experiment [7] was found to be 2.96%; in experiment [8], 2.58%; in experiment [9] it was 9.64%; in [10], 1.53%.
As for `COC(=O)c1ccc2c(c1)C(=Cc1cc(Br)c(O)c(Br)c1)C(=O)N2`, the inhibition in [1] was -8.17%; in experiment [2], 1.31%; in [3], 0.79%; in experiment [4] it was 4.54%; in [5], 7.08%; in [6] it was 8.04%. Besides, the inhibition is 10.5% in [7], 1.62% in experiment [8], 5.65% in [9] and -2.9% in experiment [10].
On to `CS(=O)(=O)CCNCc1nc(-c2ccc3ncnc(Nc4ccc(OCc5cccc(C(F)(F)F)c5)cc4)c3c2)cs1`, for which the inhibition in experiment [1] is 2.59%; in experiment [2] it was -1.01%; in experiment [3] it was 0.18%; in experiment [4], 0.97%; in experiment [5], 1.7%; in experiment [6] it was 2.23%. Also, the inhibition in experiment [7] stood at 2.67%; in experiment [8] it was 1%; in experiment [9], 1.98%; in experiment [10], 0.8%.
As to `CCn1c(-c2nonc2N)nc2c(C#CC(C)(C)O)nc(OCCNC)cc21`, the inhibition in [1] is -0.74%; in [2], -0.8%; in experiment [3], -0.85%; in [4], 1.85%; in experiment [5], 2.88%; in experiment [6] it was 2.43%. The inhibition in experiment [7] worked out at 3.56%; in experiment [8] it was 1.55%; in [9] it was 10.3%; in [10] it was 0.62%.
